The record followed here is the antibiotic and cytotoxicity screens of Wong et al. (2023).

Out of some 39,000 compounds screened, about 3,300 (8.5%) were called active. What follows is part of a selection rich in actives, with near analogues and random picks from the rest.

In the experiment the test system is HepG2. As to the kind of experiment: cytotoxicity call (relative viability < 0.9). Particulars: 10 µM.
For the compound `NC(=O)c1ccccc1C(N)=O`, the cytotoxicity call was “inactive”. Under `C[C@@H]1CN([C@@H](C)CO)C(=O)c2cc(N(C)C)ccc2O[C@@H](C)CCCCO[C@@H]1CN(C)Cc1ccc(C(F)(F)F)cc1` stands “inactive”. Under `C[C@@H]1CCCCO[C@@H](CN(C)S(=O)(=O)c2cccs2)[C@@H](C)CN([C@H](C)CO)C(=O)c2cc(NC(=O)Nc3ccc(C(F)(F)F)cc3)ccc2O1` stands “inactive”. As for `C[C@H](CO)N1C[C@H](C)[C@@H](CN(C)S(=O)(=O)c2ccccc2)OCCCC[C@H](C)Oc2ccc(NC(=O)Nc3ccc(C(F)(F)F)cc3)cc2C1=O`, the entry is “inactive”; as for `O=c1[nH]cc(N2CCCCC2)c(=O)[nH]1`, “inactive”.

Turning to `C[C@H]1CN([C@@H](C)CO)C(=O)c2cc(NC(=O)C3CCCCC3)ccc2O[C@@H]1CN(C)Cc1ccc(Oc2ccccc2)cc1`, the cytotoxicity call was “inactive”.

As to `C[C@@H]1CCCCO[C@@H](CN(C)S(=O)(=O)c2ccc(F)cc2)[C@@H](C)CN([C@H](C)CO)C(=O)c2cc(NC(=O)Nc3ccc4c(c3)OCO4)ccc2O1`, the cytotoxicity call was “inactive”.

As for `COc1ccc([C@@H]([C@H](Cc2ccccc2)OC(C)=O)N2C[C@H]3C(=NO[C@@H]3[C@@H](OC(C)=O)c3ccccc3)[C@@H]2Cc2ccccc2)cc1`, the cytotoxicity call was “inactive”. For the compound `N=C(N)NCCNS(=O)(=O)c1cccc2cnccc12`, the cytotoxicity call is “active”. As for `COc1ccc(NC(=O)N2C[C@H](O)COC[C@@H]3O[C@H](CC(=O)NC4Cc5ccccc5C4)CC[C@H]32)cc1`, the entry is “inactive”; as for `COc1ccc(NC(=O)Nc2ccc3c(c2)C(=O)N([C@@H](C)CO)C[C@@H](C)[C@H](CN(C)C(=O)Nc2ccccc2)OCCCC[C@@H](C)O3)cc1`, “inactive”. Take `CN(C)C(=O)c1ccc(-c2ccc3n(c2=O)C[C@H]2[C@H](CO)[C@@H](C(=O)NCCc4ccccc4)N[C@@H]32)cc1`: the cytotoxicity call was “inactive”. For the compound `O=C(O)CCc1n[nH]c(=S)[nH]c1=O`, the cytotoxicity call is “inactive”.

In the case of `COc1cc(C(C)=O)ccc1O`, the cytotoxicity call was “inactive”. As for `Cc1noc(C)c1S(=O)(=O)Nc1cccc2c1O[C@@H](CN(C)S(C)(=O)=O)[C@@H](C)CN([C@@H](C)CO)C2=O`, the entry is “active”. Under `C[C@H](CO)N1C[C@H](C)[C@@H](CN(C)S(=O)(=O)c2cn(C)cn2)Oc2c(NC(=O)CCCN(C)C)cccc2C1=O` stands “inactive”; under `C[C@@H]1CN([C@H](C)CO)C(=O)Cc2cc(NC(=O)CCCCCC(=O)Nc3ccccc3N)ccc2O[C@H]1CN(C)CC1CCCCC1`, “inactive”; under `C[C@@H]1CN([C@@H](C)CO)C(=O)c2cc(NS(=O)(=O)c3ccc(Cl)cc3)ccc2O[C@H]1CN(C)Cc1ccc(-c2ccccc2)cc1`, “inactive”. As for `O=C(O)c1ccc[nH]1`, the entry is “inactive”; as for `Cc1ccc(S(=O)(=O)Nc2ccc3c(c2)CC(=O)N([C@@H](C)CO)C[C@H](C)[C@H](CN(C)Cc2ccc(-c4ccccc4)cc2)O3)cc1`, “inactive”. Regarding `COc1ccc2nc(S(=O)Cc3ncc(C)c(OC)c3C)[nH]c2c1` (stereo not drawn), the cytotoxicity call was “inactive”.

For the compound `C[C@@H]1CN([C@@H](C)CO)C(=O)c2cc(NS(=O)(=O)c3ccccc3)ccc2O[C@@H]1CN(C)Cc1ccc(Cl)c(Cl)c1`, the cytotoxicity call was “active”. Under `COc1ccc(S(=O)(=O)Nc2ccc3c(c2)C(=O)N([C@@H](C)CO)C[C@H](C)[C@H](CN(C)Cc2ccc(Cl)c(Cl)c2)O3)cc1` stands “inactive”; under `C[C@@H]1CCCCO[C@H](CN(C)Cc2ccccc2)[C@H](C)CN([C@H](C)CO)C(=O)c2cc(NS(=O)(=O)c3ccc(Cl)cc3)ccc2O1`, “active”; under `C[C@H](CO)N1C[C@H](C)[C@H](CN(C)C(=O)c2ccncc2)OCCCC[C@H](C)Oc2ccc(NS(=O)(=O)c3ccc(Cl)cc3)cc2C1=O`, “inactive”.

In the case of `O=C(C[C@@H]1C[C@H]2c3cc(NS(=O)(=O)c4ccc(F)cc4)ccc3O[C@H]2[C@H](CO)O1)NCc1ccccc1F`, the cytotoxicity call was “inactive”. Under `c1ccc(Oc2ccccc2)cc1` stands “inactive”. Turning to `COCCOC(=O)C1=C(C)NC(C)=C(C(=O)OC(C)C)C1c1cccc([N+](=O)[O-])c1` (stereo not drawn), the cytotoxicity call was “inactive”.

`COc1cccc(S(=O)(=O)Nc2ccc3c(c2)[C@@H]2C[C@H](CC(=O)N4CCCCC4)O[C@@H](CO)[C@@H]2O3)c1`: the cytotoxicity call is “inactive”. As for `C[C@@H]1CCCCO[C@@H](CN(C)S(=O)(=O)c2ccccc2)[C@H](C)CN([C@H](C)CO)C(=O)c2cc(NC(=O)c3ccccc3)ccc2O1`, the entry is “inactive”; as for `C[C@H]1CN([C@@H](C)CO)C(=O)c2cccc(NS(=O)(=O)c3cn(C)cn3)c2O[C@@H]1CN(C)S(=O)(=O)c1ccc(Cl)cc1`, “inactive”; as for `C[C@@H]1CCCCO[C@H](CN(C)C(=O)Nc2ccc(C(F)(F)F)cc2)[C@@H](C)CN([C@@H](C)CO)C(=O)c2cc(NS(=O)(=O)c3ccccc3)ccc2O1`, “inactive”. As for `COc1ccc(CN(C)C[C@H]2OCCCC[C@@H](C)Oc3ccc(NC(=O)Nc4ccc5c(c4)OCO5)cc3C(=O)N([C@H](C)CO)C[C@H]2C)cc1`, the entry is “active”. `O=C(NO)c1ccncc1`: the cytotoxicity call is “inactive”.

`CN(C)c1ccc(C(=C2C=CC(=[N+](C)C)C=C2)c2ccc(N(C)C)cc2)cc1.[Cl-]`: the cytotoxicity call is “active”. With `Cc1ccc(S(=O)(=O)N(C)C[C@H]2Oc3cc(C#Cc4ccccc4)ccc3S(=O)(=O)N([C@H](C)CO)C[C@H]2C)cc1`, the cytotoxicity call is “inactive”. Under `C[C@@H]1CCCCO[C@@H](CN(C)Cc2ccc3c(c2)OCO3)[C@H](C)CN([C@H](C)CO)C(=O)c2cc(NC(=O)c3ccccc3)ccc2O1` stands “inactive”; under `Cc1ccc(S(=O)(=O)Nc2ccc3c(c2)C(=O)N([C@H](C)CO)C[C@@H](C)[C@H](CN(C)C(=O)Nc2ccc(C(F)(F)F)cc2)OCCCC[C@H](C)O3)cc1`, “inactive”; under `CC(C)NC(=O)Nc1ccc2c(c1)CC(=O)N([C@H](C)CO)C[C@@H](C)[C@H](CN(C)S(=O)(=O)c1ccc(Cl)cc1)O2`, “inactive”.
